Rows were chosen to be rich in hits. Some 11% of all compounds tested hit in one or more screens of this group.
ALDH1A1 inh: qHTS Assay for Inhibitors of Aldehyde Dehydrogenase 1 (ALDH1A1); hit rate 7.3% among 220,000; Aldehyde dehydrogenase 1A1 (Homo sapiens), P00352; Purified ALDH1A1, NADH fluorescence, propionaldehyde substrate; Potency, µM (top dose mostly 75.3 µM), without a hit: at the highest dose activity, negative = inhibition, usual class: inhibitors;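 also: potency is read from the fitted curve at half-maximal effect; plate controls were no enzyme wells and a reference inhibitor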
HPGD block: qHTS Assay for Inhibitors of HPGD (15-Hydroxyprostaglandin Dehydrogenase). purified HPGD, NADH fluorescence kinetic, PGE2 substrate. hit rate 4.3% among 150,000. AID 894, 2007. Potency, µM, without a hit: top-dose activity change, negative = inhibition, most hits filed as inhibitors; also: potency is read from the fitted curve at half-maximal effect
Target sequence (P15428 whole entry, looked up): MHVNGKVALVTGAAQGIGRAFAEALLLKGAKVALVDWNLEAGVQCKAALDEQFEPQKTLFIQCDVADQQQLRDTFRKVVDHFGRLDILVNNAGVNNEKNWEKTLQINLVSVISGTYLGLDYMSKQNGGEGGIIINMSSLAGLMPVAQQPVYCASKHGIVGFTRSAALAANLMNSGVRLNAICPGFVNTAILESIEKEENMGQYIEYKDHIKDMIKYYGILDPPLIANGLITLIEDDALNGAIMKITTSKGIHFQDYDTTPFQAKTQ
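20 nM HPGD preincubated 15 min at room temperature with compound in 50 mM Tris-HCl pH 8, 0.01% Tween 20. Started with 1 mM NAD+ and 30 uM prostaglandin E2; NADH fluorescence (360/450 nm) read 5 times over 30-s intervals, last minus first.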
PNC assembly inh: High Content Assay for Compounds that inhibit the Assembly of the Perinucleolar Compartment. activity change (PNC), negative = inhibition, % at 10 µM. PC3M PTB-GFP, PNC prevalence imaging, 16 h; stronger effect = lower value. AID 2417, 2010. hit rate 3.1% among 140,000;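 active = readout at or below -70, meaning at least 70% loss of cells showing the perinucleolar compartment, a nuclear body marking cancer cells; inconclusive = readout between -30 and a set limit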;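 also: plate controls were DMSO wells for no effect and camptothecin positive control wells for full effect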
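Read-out is percentage of cells bearing a perinucleolar compartment, from automated 20x imaging of fixed, Hoechst-stained PC3M PTB-GFP cells. Cells were seeded 4 h, then exposed 16 h to compound (23 nl of library stock) in duplicate plates.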
* marks the source's active call; other numbers are inactive results; [ ] = another dose, or the depositor's remark. Unless noted, calls follow the shape of the dose curve; as a rule, active = well fitted inhibition curve with a large enough effect (not every such curve was filed as active); inconclusive = small, poorly fitted or top-dose-only effect, or another doubt; inactive = no such curve, though single readings can be large or run the other way. Unless noted, % is scaled to controls: 0 for no effect and ±100 for the full control effect.

Cc1cc(NC(=O)CN2CCN(Cc3ccccc3)CC2)nc2c1c(=O)oc1ccccc12 was read as ALDH1A1 inh 3.55µM*.
For COc1ccc(CCNC(=O)c2cn3ccc(C)cc3n2)cc1OC the results were ALDH1A1 inh 1.3%.
Screening Cc1cc(CNC(=O)[C@H](C)[C@@H]2C[C@@]2(C)[C@@H](NC(=O)OCc2ccccc2)c2ccccc2)nn1C returned ALDH1A1 inh inconclusive, HPGD block -15.7% and PNC assembly inh 40.5.
For Cc1ccc(C(=O)NC2CCN(S(=O)(=O)c3ccc(C)cc3)CC2)cc1 the results were ALDH1A1 inh 0.7%.
`C[C@H]1[C@H](C)OC(=O)C[C@H](O)C[C@H](O)C[C@H](O)CC[C@H](O)[C@H](O)CC(=O)C[C@H](O)[C@H](C(=O)O)[C@H](O)C[C@H](O[C@@H]2O[C@@H](C)[C@H](O)[C@@H](N)[C@@H]2O)C=CC=CC=CC=CCCC=CC=C[C@@](C)(O)[C@H]1O` gave ALDH1A1 inh -10.1%[13.5 µM] and HPGD block -11.5%.
For Cc1nn(C)cc1C(C)NCc1c(C(=O)N2CCCCCCC2)nc2ccc(Cl)cn12 (centres undefined) the results were ALDH1A1 inh 3.16µM*.
`CCCCCCSc1nnc(-c2cnn(-c3ccccc3)c2-n2cccc2)n1C` gave ALDH1A1 inh 7.08µM*, HPGD block inconclusive and PNC assembly inh 8.2.
`CN(C(=O)COC(=O)c1ccc(=O)n(Cc2ccccc2)n1)c1ccccc1` gave ALDH1A1 inh 7.6%.
Cc1cc(OCC(=O)Nc2ccccc2F)nc(C(C)C)n1 was read as ALDH1A1 inh 5.2%, HPGD block 0.9% and PNC assembly inh 4.6.
`C=CCn1c(SCC(=O)C(C)(C)C)nnc1-c1ccccn1` gave ALDH1A1 inh inconclusive, HPGD block -20.7% and PNC assembly inh 187.6.
`CC(C)(C)NC(=O)CCC1COc2ccccc2O1` (centres undefined) gave ALDH1A1 inh 4.8%, HPGD block -3.5% and PNC assembly inh 15.5.
For O=C(C1CCN(C2CC(=O)N(c3ccc(Cl)cc3)C2=O)CC1)N1CCOCC1 (centres undefined) the results were ALDH1A1 inh 12.6µM*, HPGD block -8.5% and PNC assembly inh -5.5.
For CCC/C=N/NC(=O)c1cccc(Br)c1 the results were ALDH1A1 inh 25.1µM*.
Screening Cc1ccc(S(=O)(=O)N[C@H]2COC(=O)[C@@H](C)COC(=O)[C@H](C)NC(=O)C/C=C\[C@H]2C)cc1 returned ALDH1A1 inh -8.2%[13.5 µM].
For CC(=O)N[C@@H](Cc1c[nH]c2ccccc12)C(=O)O the results were ALDH1A1 inh 3.8% and HPGD block -15.7%.
COc1cc(SC)ccc1C(=O)N(Cc1ccccc1)c1ccccn1 was read as ALDH1A1 inh 3.1%.
For Cc1cn([C@H]2C[C@H](O)[C@@H](CO)O2)c(=O)[nH]c1=O the results were ALDH1A1 inh 2.8% and HPGD block -11.4%.
For CCC(CO)NC(=O)c1cccc(S(=O)(=O)N2c3ccccc3CC2C)c1 (centres undefined) the results were ALDH1A1 inh 6.3%, HPGD block 1.2% and PNC assembly inh -18.6.
`CCOc1ccc(NCc2nc3ccccc3n2CCOc2ccccc2)cc1` gave ALDH1A1 inh -13.2%, HPGD block -12.4% and PNC assembly inh -113.4*.
Screening c1ccc(-c2nn3c(Cn4nnc5ccccc54)nnc3s2)cc1 returned ALDH1A1 inh 3.16µM*, HPGD block 10µM* and PNC assembly inh 13.0.
Screening CCCn1c(C)cc(C(=O)COc2ncnc3sccc23)c1C returned ALDH1A1 inh -2.1%, HPGD block -15.1% and PNC assembly inh 0.5.
Screening O=C(NCc1nnc2c3ccccc3c(-c3ccccc3)nn12)c1ccccc1Cl returned ALDH1A1 inh 6.4%, HPGD block -14.7% and PNC assembly inh 15.0.
Screening O=C(CCNS(=O)(=O)c1cccc2nsnc12)NCc1ccccc1Cl returned ALDH1A1 inh -0.7%.
CCOP(=O)(O)c1cccc(OCCOCCOc2cccc(P(=O)(O)OCC)c2)c1 was read as ALDH1A1 inh 10.2%.
`CC(Nc1cc(N2CCCC2)ccc1[N+](=O)[O-])c1ccccc1` (centres undefined) gave ALDH1A1 inh inconclusive, HPGD block -26.1% and PNC assembly inh 48.3.
`CCOC(=O)c1c(NC(=O)CSc2ncn[nH]2)sc(C)c1C` gave ALDH1A1 inh 25.1µM*, HPGD block -14.0% and PNC assembly inh inconclusive.
`CCc1nnc(NC(=O)C2CCCCN2S(=O)(=O)c2ccccc2)s1` (centres undefined) gave ALDH1A1 inh 1.9%.
Screening COc1ccc(C(=O)N2c3ccccc3C=CC2C#N)cc1 (centres undefined) returned ALDH1A1 inh inconclusive, HPGD block -2.4% and PNC assembly inh -19.2.
CC1(C)O[C@H]2C[C@@H]3[C@H]4CCC5=CC(=O)CC[C@@]5(C)[C@]4(F)[C@@H](O)C[C@@]3(C)[C@@]2(C(=O)CCl)O1 was read as ALDH1A1 inh -0.7%[20.9 µM] and HPGD block -5.0%.
`Cc1cc(C=C2C(=O)CCCC2=O)c(C)n1-c1ccccc1` gave ALDH1A1 inh inconclusive, HPGD block -7.5% and PNC assembly inh 0.3.
Screening CCN(CC)c1cccc(O)c1 returned ALDH1A1 inh inconclusive and HPGD block 0.6%.
For CCOc1ccc(N(CC(=O)NCCc2ccc(Cl)cc2)S(=O)(=O)c2c(C)[nH]c(=O)[nH]c2=O)cc1 the results were ALDH1A1 inh 1.6%.
COc1cc(OC)c(CNC2CCCCCC2)cc1Br was read as ALDH1A1 inh 7.94µM*.
`COc1ccc(OC)c(NC(=O)C(=S)NC2CCCCC2)c1` gave ALDH1A1 inh 8.91µM*.
`Cc1cc(C(=O)COc2ccccc2[N+](=O)[O-])c(C)n1C1CC1` gave ALDH1A1 inh 31.6µM*.
Screening COC(=O)CSC1=C(C#N)C(=O)NC(c2ccccc2)S1 (centres undefined) returned ALDH1A1 inh 23.8µM*, HPGD block -22.5% and PNC assembly inh 23.1.
CNCCCCCCCCSc1nc(C(C)C)ccc1C(=O)c1cccs1 was read as ALDH1A1 inh inconclusive and HPGD block -0.8%.
`CCCC(=O)NC(=S)N1CCN(c2ccc([N+](=O)[O-])cc2)CC1` gave ALDH1A1 inh inconclusive, HPGD block -15.8% and PNC assembly inh 23.8.
`O=[N+]([O-])c1cccc(I)c1` gave ALDH1A1 inh 7.2% and HPGD block -14.3%.
`COC(=O)C1=C(C)[C@H](O)[C@@H](C)[C@](C)(c2cc(OC)c(C)c(OC)c2COc2ccccc2)O1` gave ALDH1A1 inh 8.6% and HPGD block -5.6%.
Screening CCC1(C(=O)OC)NC(c2ccco2)C2C(=O)N(c3ccccc3)C(=O)C21 (centres undefined) returned ALDH1A1 inh inconclusive, HPGD block -5.2% and PNC assembly inh 14.9.
CCOC(=O)C1=C(C)C(c2ccc(OC)cc2)NC(=S)N1 (centres undefined) was read as ALDH1A1 inh 2.24µM*, HPGD block -8.9% and PNC assembly inh inconclusive.
`Cc1c(-c2ccccc2)oc2c(C(=O)OCC(=O)Nc3ccc(F)cc3)cccc2c1=O` gave ALDH1A1 inh 2.8%, HPGD block -18.9% and PNC assembly inh -12.2.
`CCOC(=O)Cc1csc(NC(=S)NC(=O)c2ccccc2)n1` gave ALDH1A1 inh -18.0%, HPGD block -7.7% and PNC assembly inh 16.7.
